A number with no mark means an inactive call. The source made the active and inactive calls. The call rests on the fitted dose curve.
target: Thyrotropin-releasing hormone receptor (Homo sapiens) (UniProt P34981); experiment: qHTS assay to identify small molecule agonists of the thyrotropin-releasing hormone receptor (TRHR) signaling pathway (AID 1346891); settings: TRHR-HEK293 calcium fluorescence, agonist mode; series mostly up to 57.6 µM;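 further: HEK293 cells expressing TRHR with calcium dye readout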
Sequence (P34981 whole entry, looked up): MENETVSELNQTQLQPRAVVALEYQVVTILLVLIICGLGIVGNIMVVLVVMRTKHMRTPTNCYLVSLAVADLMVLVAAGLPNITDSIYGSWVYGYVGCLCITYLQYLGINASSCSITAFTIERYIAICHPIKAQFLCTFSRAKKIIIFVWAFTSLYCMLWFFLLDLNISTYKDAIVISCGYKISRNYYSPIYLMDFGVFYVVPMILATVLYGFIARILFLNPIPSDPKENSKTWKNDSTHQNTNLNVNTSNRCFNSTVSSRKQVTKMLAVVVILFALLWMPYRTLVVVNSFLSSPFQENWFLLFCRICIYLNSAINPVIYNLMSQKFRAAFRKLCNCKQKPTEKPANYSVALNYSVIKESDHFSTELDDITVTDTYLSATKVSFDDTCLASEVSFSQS
From the text: National Center for Advancing Translational Sciences [NCATS] NIH Chemical Genomics Center [NCGC] U.S. Environmental Protection Agency [EPA] National Institutes of Environmental Health Sciences [NIEHS] National Toxicology Program [NTP] Assay overview: Thyrotropin-releasing hormone (TRH) receptor (TRHR) is a G-protein-coupled receptor which binds the tripeptide thyrotropin releasing hormone. TRHR is found in the brain and, when bound by TRH, acts (through phospholipase C) to increase intracellular inositol trisphosphate. It plays a crucial role in the anterior pituitary where it controls the synthesis and secretion of thyroid stimulating hormone and prolactin. The TRHR-Hek293 assay is a cell-based assay, and it has the potential to screen G protein-coupled receptors. A compound/drug can either activate (agonist) or suppress (antagonist) GPCRs that can be monitored by levels of intracellular calcium. Using this assay, the Tox21 10K compound library was screened to identify potential TRHR agonists.
Assay Protocol Summary: The TRHR-Hek293 cells were dispensed at 1500cells/4uL/well in 1536-well black-clear bottom plates using a Multidrop dispenser. After the assay plates were incubated at a 37 C/5% CO2 incubator for 18 hours, 4 uL of Dye-Loading Solution was added to each well. The plates were incubated at 37 C for 2 hours. For agonist mode, 23 nL of compounds dissolved in DMSO, positive controls or DMSO only was transferred to the assay plate by a pin tool. The fluorescence intensity in the plates was measured using FDSS 7000EX kinetic plate reader for 3 min at 1 sec intervals. Each test compound was measured at 15 concentrations and in triplicates.
On the % scale 0 is the no-effect control and ±100 the full control effect.

Row | Structure (SMILES) | outcome | activation
1 | COc1cc2c(cc1OC)[C@@]13CCN4CC5=CCO[C@H]6CC(=O)N2[C@H]1[C@H]6[C@H]5C[C@H]43 | inactive | 
2 | O=[N+]([O-])c1cccc2cccnc12 | inactive | 
3 | CCCSC(=O)N(CCC)CCC | inactive | 
4 | CC(Cl)(Cl)[N+](=O)[O-] | inactive | 
5 | C=CCC1=C(C)[C@@H](OC(=O)[C@@H]2[C@@H](C=C(C)C)C2(C)C)CC1=O | inactive | 
6 | CCC1(c2ccccc2)C(=O)NC(=O)NC1=O | inactive | 
7 | O=P(O)(Oc1ccccc1)Oc1ccccc1 | inactive | 
8 | CN1CCC(N(Cc2ccccc2)c2ccccc2)CC1 | inactive | 
9 | O=C(Oc1ccc(Br)cc1)N1CCN2CCC1CC2 | inactive | 
10 | CCOP(=S)(OCC)Oc1cc(-c2ccccc2)on1 | inactive | 
11 | COC(=O)c1c(C(F)F)nc(C(F)(F)F)c(C2=NCCS2)c1CC(C)C | inactive | 
12 | CCN(Cc1ccc(Cl)nc1)/C(=C/[N+](=O)[O-])NC | inactive | 
13 | CCOC(=O)NC(=S)Nc1ccccc1NC(=S)NC(=O)OCC | inactive | 
14 | CCC1(c2ccccc2)C(=O)N=C(O)NC1=O (stereo not given) | inactive | 
15 | O=C(Nc1ccccc1)c1ccccc1I | inactive | 
16 | O=C(Nc1ccccc1)N(Cc1ccc(Cl)cc1)C1CCCC1 | inactive | 
17 | CCC#N | inactive | 
18 | CCOP(=O)(OCC)OP(=O)(OCC)OCC | inactive | 
19 | CN(N=O)C(N)=O | inactive | 
20 | OC(c1ccccc1)(c1ccccc1)C1CCNCC1 | inactive | 

Row | Structure (SMILES) | outcome | activation
21 | C(CCOCC1CO1)COCC1CO1 (stereo not given) | inactive | 
22 | CCOP(=S)(OCC)SCSP(=S)(OCC)OCC | inactive | 
23 | Nc1cc(Cl)ccc1O | inactive | 
24 | CCC(=O)C(CCN(C)C)(c1ccccc1)c1ccccc1 | inactive | 
25 | O=C1c2ccccc2C(=O)c2ccccc21 |  | -0.0612% [at 11.8 µM]
26 | Cc1cnc[nH]1 | inactive | 
27 | CNC(=O)Oc1ccccc1C1OCCO1 | inactive | 
28 | CCOP(=O)(N=C1SCCS1)OCC | inactive | 
29 | CC1(C)C(=O)NC(=O)NC1=O | inactive | 
30 | CC1(C(=O)Nc2ccc(O)c(Cl)c2Cl)CCCCC1 | inactive | 
31 | CC(C)CC(N(C)C)C1(c2ccc(Cl)cc2)CCC1 (stereo not given) | inactive | 
32 | Cc1cc(C)c(C(=O)P(=O)(C(=O)c2c(C)cc(C)cc2C)c2ccccc2)c(C)c1 | inactive | 
33 | Cc1ncsc1CCCl | inactive | 
34 | O=C1OC(=O)C2C1C1(Cl)C(Cl)=C(Cl)C2(Cl)C1(Cl)Cl (stereo not given) | inactive | 
35 | O=C1CN=C(c2ccccc2)c2cc([N+](=O)[O-])ccc2N1 | inactive | 
36 | CC(=O)[C@H]1CC[C@H]2[C@@H]3CC[C@H]4C[C@H](O)CC[C@]4(C)[C@H]3C(=O)C[C@]12C | inactive | 
37 | CC(CC(C#N)(c1ccccc1)c1ccccc1)N(C)C (stereo not given) | inactive | 
38 | Nc1n[nH]c(N)n1 | inactive | 
39 | Cc1nc(N)nc(N)n1 | inactive | 
40 | ClC(Cl)Br | inactive | 

Reference: PubChem BioAssay (Tox21)
